Source: the supplement of paper PMC6992640
± gives the standard deviation of the averaged measurements.
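Also: PDX cells carrying CMV promoter-driven luciferase, viability read as total photon flux per second by IVIS imaging following D-luciferin, vehicle control 0.1% DMSO.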

These compounds were tested on WHIM2 (cells of a triple-negative basal-like breast cancer xenograft) (assay: cell viability (% of vehicle); higher = less cytotoxic). Conditions: 10 µM; 72 h.
Work on `CC12CCC3c4ccc(O)cc4CCC3C1CCC2=O` (stereo not drawn) [Estrone] yielded a cell viability of 113 ± 22.
In the case of `CO[C@@]1(NC(=O)[C@H](C(=O)[O-])c2ccc(O)cc2)C(=O)N2C(C(=O)[O-])=C(CSc3nnnn3C)CO[C@@H]21.[Na+].[Na+]` [Moxalactam (sodium salt)], the cell viability is reported as 92.8 ± 6.9.
`CC(C)c1cc(C(=O)N2Cc3ccc(CN4CCN(C)CC4)cc3C2)c(O)cc1O` gave a cell viability of 75.3 ± 3.1.
`Cl.O=C1NCC2(CCN(CCc3ccccc3)CC2)O1` [Fenspiride HCl] gave a cell viability of 98.1 ± 4.1.
With `C#C[C@]1(O)CC[C@H]2[C@@H]3CCC4=CC(=O)CC[C@@H]4[C@H]3C(=C)C[C@@]21CC` [Etonogestrel] the cell viability was 112 ± 30.
Work on `CCCC1O[C@@H]2C[C@H]3[C@@H]4CCC5=CC(=O)C=C[C@]5(C)[C@H]4[C@@H](O)C[C@]3(C)[C@]2(C(=O)CO)O1` (stereo partly drawn) [Budesonide] yielded a cell viability of 74.4 ± 20.
In the case of `CC(C)(C#N)c1cc(Cn2cncn2)cc(C(C)(C)C#N)c1` [Anastrozole], the cell viability is reported as 132 ± 22.
In the case of `O=C(Nc1cccc2c(=O)cc(-c3nn[nH]n3)oc12)c1ccc(OCCCCc2ccccc2)cc1` [Pranlukast], the cell viability is reported as 65.3 ± 11.
`CO[C@H]1C(=O)[C@]2(C)[C@@H](OC)C[C@H]3OC[C@@]3(OC(C)=O)[C@H]2[C@H](OC(=O)c2ccccc2)[C@]2(O)C[C@H](OC(=O)[C@H](O)[C@@H](NC(=O)OC(C)(C)C)c3ccccc3)C(C)=C1C2(C)C` [Cabazitaxel] gave a cell viability of 72 ± 11.
`COc1ccccc1OCC(O)CO` (stereo not drawn) [Guaifensin] showed a cell viability of 95 ± 18.
`O=C(Nc1c(Cl)cncc1Cl)c1ccc(OC(F)F)c(OCC2CC2)c1` [Roflumilast] showed a cell viability of 104 ± 15.
Work on `CCCCCC(O)C=CC1C(O)CC(=O)C1CCCCCCC(=O)O` (stereo not drawn) [Alprostadil] yielded a cell viability of 147 ± 12.
With `C#CC1(O)CCC2C3CCC4=CC(=O)CCC4C3CCC21C` (stereo not drawn) [Norethindrone] the cell viability was 93.1 ± 21.
`CCCc1nc(C(C)(C)O)c(C(=O)O)n1Cc1ccc(-c2ccccc2-c2nn[nH]n2)cc1` [Olmesartan] showed a cell viability of 91.2 ± 3.6.
For `CC12CCC3c4ccc(O)cc4CCC3C1CCC2O` (stereo not drawn) [Estradiol], the cell viability was 108 ± 28.
Work on `N=C(N)NCCCC[C@@H]1NC(=O)CCSSC[C@@H](C(N)=O)NC(=O)[C@@H]2CCCN2C(=O)[C@H](Cc2c[nH]c3ccccc23)NC(=O)[C@H](CC(=O)O)NC(=O)CNC1=O` [Eptifibatide] yielded a cell viability of 101 ± 13.
`C#CC1(O)CCC2C3CCC4=CC(=O)CCC4C3CCC21CC` (stereo not drawn) [Levonorgestrel] showed a cell viability of 91.5 ± 9.7.
Compound `CCC(=O)OCC(=O)C1(OC(=O)CC)C(C)CC2C3CCC4=CC(=O)C=CC4(C)C3(Cl)C(O)CC21C` (stereo not drawn) [Beclomethasone dipropionate] has a cell viability of 128 ± 3.2.
In the case of `C[C@@H]1C[C@H]2[C@H]3CCC4=CC(=O)C=C[C@]4(C)[C@@]3(F)[C@@H](O)C[C@]2(C)[C@@]1(O)C(=O)CO` [Dexamethasone (DHAP)], the cell viability is reported as 83.4 ± 20.
Compound `CCC(=O)OC1(C(=O)CCl)C(C)CC2C3CCC4=CC(=O)C=CC4(C)C3(F)C(O)CC21C` (stereo not drawn) [Clobetasol propionate] has a cell viability of 91 ± 25.
`O=C(NS(=O)(=O)c1ccc(Br)s1)c1ccc(Cl)cc1Cl` [Tasisulam] showed a cell viability of 167 ± 16.
For `Nc1nnc(-c2cccc(Cl)c2Cl)c(N)n1` [Lamotrigine], the cell viability was 96.1 ± 13.
`Cl.O=C(CCCN1CCC(O)(c2ccc(Cl)cc2)CC1)c1ccc(F)cc1` [Haloperidol hydrochloride] was tested, and the cell viability was 114 ± 6.5.
`CC(=O)OC1(C(C)=O)CCC2C3C=C(C)C4=CC(=O)CCC4(C)C3CCC21C` (stereo not drawn) [Megestrol Acetate] showed a cell viability of 93.7 ± 14.
For `O=c1c(O)c(-c2ccc(O)c(O)c2)oc2cc(O)cc(O)c12` [Quercetin], the cell viability was 107.1 ± 0.64.
`O=NN(CCCl)C(=O)NCCCl` [Carmustine] gave a cell viability of 96.23 ± 0.26.
For `O=C(CCCN1CCN(c2ccccn2)CC1)c1ccc(F)cc1` [Azaperone], the cell viability was 98.3 ± 4.7.
In the case of `CC(NCCc1ccc(O)cc1)C(O)c1ccc(O)cc1.Cl` (stereo not drawn) [Ritodrine HCl], the cell viability is reported as 97.8 ± 37.
Work on `C#CC1(O)CCC2C3CCc4cc(OC)ccc4C3CCC21C` (stereo not drawn) [Mestranol] yielded a cell viability of 159 ± 12.
Compound `C=CCNC1=C2CC(C)CC(OC)C(O)C(C)C=C(C)C(OC(N)=O)C(OC)C=CC=C(C)C(=O)NC(=CC1=O)C2=O` (stereo not drawn) has a cell viability of 63.25 ± 0.14.
`CCCN(CCC)S(=O)(=O)c1ccc(C(=O)O)cc1` [Probenecid] gave a cell viability of 92.7 ± 6.9.
With `Cc1onc(-c2ccccc2)c1C(=O)NC1C(=O)N2C1SC(C)(C)C2C(=O)[O-].O.[Na+]` (stereo not drawn) [Oxacillin sodium monohydrate] the cell viability was 91 ± 13.
`NS(=O)(=O)c1cc2c(cc1Cl)NCNS2(=O)=O` [Hydrochlorothiazide] showed a cell viability of 101 ± 3.8.
In the case of `NCCc1cnc[nH]1.O=P(O)(O)O.O=P(O)(O)O` [Histamine Phosphate], the cell viability is reported as 98.8 ± 4.3.
`NCC(O)c1ccc(O)c(O)c1.O.O=C(O)C(O)C(O)C(=O)O` (stereo not drawn) [Noradrenaline bitartrate monohydrate] gave a cell viability of 73 ± 14.
In the case of `CCC1C(=O)N(C)c2cnc(Nc3ccc(C(=O)NC4CCC(N5CCN(CC6CC6)CC5)CC4)cc3OC)nc2N1C(C)C` (stereo not drawn) [BI6727 (Volasertib)], the cell viability is reported as 43.5 ± 8.7.
`CCC1OC(=O)C(C)C(OC2CC(C)(OC)C(O)C(C)O2)C(C)C(OC2OC(C)CC(N(C)C)C2O)C(C)(O)CC(C)CN(C)C(C)C(O)C1(C)O` (stereo not drawn) [Azithromycin] gave a cell viability of 114.9 ± 1.1.
`CC(C)Cn1cnc2c(N)nc3ccccc3c21` [Imiquimod] gave a cell viability of 115 ± 14.
